Laboratory results from PubChem BioAssay (NCI).
Values joined by “and” are separate entries in the source; they are usually repeats but may differ in a detail not shown here. Equal values may be shown once. About 83,000 compounds went through this panel and 20% of them were active in at least one assay; those are over-represented in the sample as a whole.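 48-hour exposure, single concentration, 96-well plates; percent growth endpoint where 0 means no net growth. Active: below 10.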 Active and inactive are the calls of the source.

Each compound was assayed on HL-60(TB) leukemia (assay: NCI-60 one-dose screen, 48 h (100 = growth as untreated, 0 = no growth, -100 = all killed)). Conditions: 10 µM unless noted.

Structure (SMILES)	growth
C=CCc1nc2ccccc2s1	105% (inactive)
CCOc1ccc2cc(-c3nn(CC4CCNCC4)c4ncnc(N)c34)ccc2c1	98.1% (inactive) and 19.7% (inactive)
CCOC(=O)c1cc(C)[nH]c(=O)c1C#N	121% (inactive)
COCC(=O)NC/C=C/c1ccc2ncnc(Nc3ccc(Oc4ccc(C)nc4)c(C)c3)c2c1	22.2% (inactive)
Nc1c(C(=O)Nc2cccc3ccccc23)sc2nc3c(cc12)COCC3	-4.22% (active)
COc1ccc(OC)c(-c2c(C#N)c(-c3cccs3)nc3c2c(-c2ccccc2)nn3-c2ccccc2)c1	107% (inactive)
Nc1ccccc1SC(CC(=O)c1ccccc1)c1ccc([N+](=O)[O-])cc1 (stereo not given)	95.8% (inactive) and 74.9% (inactive)
Cc1sc(N=Nc2ccc(N(C)C)cc2)[n+]([O-])c1C	92.7% (inactive)
COC(=O)/C(CCC=C(C)C)=C1\[C@@H](OC(C)=O)C[C@@]2(C)[C@H]1C[C@@H](O)[C@H]1[C@@]3(C)CC[C@H](NCCCNCCCCNCCCN)[C@@H](C)[C@@H]3CC[C@@]12C	37.2% (inactive)
O=[P@@]1(c2ccccc2)O[C@H](COCc2ccccc2)[C@@H](OCc2ccccc2)[C@H](OCc2ccccc2)[C@H]1NCc1ccccc1	-25.1% (active)
COc1ccc(-c2nnc(SCC(=O)c3ccc(Cl)cc3)o2)cc1	108% (inactive)
COc1ccc(OC)c(/C=C2\Oc3cc(OCCN4CCC(Cc5ccccc5)CC4)ccc3C2=O)c1	98.2% (inactive)
Brc1ccc2c(c1)CN(C1CCCCC1)CO2	106% (inactive)
N=C(N=C(N)N)N1CCOCC1	100% (inactive) and 99.1% (inactive)
CCN(CC)CCNc1cc(-c2cccc(OC(F)(F)F)c2)nc2ccc(N3CCCC3)cc12	-55.4% (active) and -26.1% (active) and 12.6% (inactive)
CCN(CC)C(=O)C1CCN(C(=O)c2ccccc2)CC1	89.3% (inactive)
Cn1c(SSc2ccc(-c3cccnc3)n2C)ccc1-c1cccnc1	62.8% (inactive) and -32.2% (active)
CCCC(=O)Oc1ccc(/C(=C(\C)c2ccccc2)c2ccc(OCCN(CC)CC)cc2)cc1	39.2% (inactive)
CCN1CCOC1C(C)C (stereo not given)	90% (inactive)
CN(C)CCCn1c(=O)c2cc([N+](=O)[O-])ccc2c2cnc3[nH]ccc3c21	90.4% (inactive)
C=C(C)[C@@H]1CC[C@]2(C(=O)N3CCN(C)CC3)CC[C@]3(C)[C@H](CC[C@@H]4[C@@]5(C)CC(=C/c6ccncc6)/C(=N/O)C(C)(C)[C@@H]5CC[C@]43C)[C@@H]12	40.4% (inactive)
O=c1ssc(Cl)c1-c1ccccc1	48% (inactive)
O=C(Nc1nc2ccc(S(=O)(=O)Nc3ccc(C4(C(F)(F)F)CC4)cc3)cc2[nH]1)c1cnccn1	-12.2% (active)
OC(CNC1CCCC1)Cn1c2ccccc2c2ccccc21 (stereo not given)	-47.3% (active)
Cc1ccc(C=C2C(Cl)=C(Cl)C(Cl)=C2Cl)cc1	7.68% (active)
